Source: ChEMBL document CHEMBL1201862, “PubChem BioAssay data set” (2004)
Values joined by “and” are separate entries in the source; they are usually repeats but may differ in a detail not shown here. Equal entries are not always repeated.

Assay: A High Throughput Confirmatory Assay used to Identify Novel Compounds that Inhibit Mycobacterium Tuberculosis in the absence of Glycerol using Purified and Synthesized Compounds (8).
Format: functional

| Structure (SMILES) | IC90 |
| --- | --- |
| COc1ccc(N2CCN(C(=O)c3ccc(CNc4c(N5CCOCC5)c(=O)c4=O)cc3)CC2)cc1 | > 100 µM (active) |
| CC1CCN(C(=O)c2ccc(CNc3c(N4CCCC4)c(=O)c3=O)cc2)CC1 | > 100 µM (active) |
| O=C(c1ccc(CNc2c(N3CCCC3)c(=O)c2=O)cc1)N1CCc2ccccc2C1 | > 100 µM (active) |
| CCOC(=O)N1CCC(/N=c2\c(O)c(O)\c2=N/c2cccc(CC)c2)CC1 | > 59.3 µM (active) |
| CC(C)CCNC(=O)CSc1nc2c(c(=O)[nH]1)CCCCC2 | > 100 µM (active) |
| CC1CCCN(C(=O)c2ccc(CNc3c(N4CCCCC4)c(=O)c3=O)cc2)C1 (stereo not drawn) | > 100 µM (active) |
| O=C(c1ccc(CNc2c(N3CCCC3)c(=O)c2=O)cc1)N1CCC(c2ccccc2)CC1 | > 100 µM (active) |
| CC(C)OC(=O)CSc1ncnc2c1cnn2-c1ccccc1 | > 100 µM (active) |
| CC(=O)c1ccc(NC(=O)c2ccc(CNc3c(N4CCOCC4)c(=O)c3=O)cc2)cc1 | > 100 µM (active) |
| CC1CC(C)CN(C(=O)C2CCC(CNc3c(N4CCCCC4)c(=O)c3=O)CC2)C1 (stereo not drawn) | > 75 µM (active) and > 100 µM (active) |
| O=C(NCCc1ccc(Cl)cc1)C1CCC(CNc2c(N3CCCCC3)c(=O)c2=O)CC1 (stereo not drawn) | > 83.3 µM (active) |
| O=C(c1ccc(CNc2c(N3CCOCC3)c(=O)c2=O)cc1)N1CCC(c2ccccc2)CC1 | > 68.9 µM (active) |
| O=C(c1ccc(CNc2c(N3CCOCC3)c(=O)c2=O)cc1)N1CCN(c2ccccc2)CC1 | > 53.1 µM (active) |
